Only some compounds are listed: those with a hit (about 4.8% of all), similar ones and a draw of the others.
Beta cell apopt: inhibitors of cytokine-induced beta cell apoptosis, primary screen, luminescence. AID 435005, 2010. 0.8% of 300,000 active. INS-1E cytokine-induced death, ATP luminescence, 48 h; percent of positive-control rescue, neutral wells zero. protection from apoptosis, % (test concentration not listed);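 active = Every replicate reaches about 75%, or at least half do and their mean reaches it too, limit read from the data; inconclusive = At least half of replicates reach the limit but their mean does not; inactive = Under half of replicates reach the limit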;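 note: 0% = cytokine-treated negative control wells and 100% = positive control rescue; higher means more ATP so stronger rescue from cytokine killing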
Calb FLC: C. albicans growth inhibition with fluconazole, primary screen, CaCi-2 strain, Alamar Blue fluorescence; C. albicans CaCi-2 (fluconazole-resistant clinical isolate) + fluconazole, 48 h; growth inhibition, % (no concentration beside the values); 0.57% of 300,000 active; AID 1979, 2009;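 active = growth inhibition above about 58% in most replicates, limit read from the data, passing the limit was not always enough; inconclusive = exactly half the replicates above a set limit; inactive = most replicates below a set limit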;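 note: all wells also contain fluconazole at 8 µg/ml as a sub-toxic cotreatment; 0% = median of DMSO wells and 100% = median of geldanamycin control wells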
CSC inhib: cancer stem cell viability inhibitors, primary screen, luminescence; cancer stem cell-like cells viability; inhibition, % at 7.5 µM; 1.1% of 300,000 active; AID 2717, 2010; in the data active = inhibition above about 75%; inconclusive = no clear call, values can overlap the other calls; tested in HMLE shEcad cells
MPTP block: mitochondrial permeability transition pore inhibitors, primary screen, biochemical, isolated mouse mitochondria, absorbance. Ca2+ swelling absorbance, 30 min. inhibition, % at 10 µM. 1.4% of 360,000 active;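 active = inhibition of 50% or more, scaled per plate between neutral and stimulator controls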;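 note: 0% = DMSO wells given calcium and 100% = 1 mM EGTA wells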
Mdm2 MdmX PPI: inhibitors of human Mdm2-MdmX association, primary screen, cell-based, luminescence, split luciferase, SaOS-2, uHTS; Protein Mdm4 (Homo sapiens) + E3 ubiquitin-protein ligase Mdm2 (Homo sapiens), …; SaOS-2 split-luciferase Mdm2/MdmX complementation; inhibition, % at 8 µM; 3% of 330,000 active;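 active = inhibition of at least 50% at 8 µM in the primary screen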
Mdm2 MdmX conf: Mdm2-MdmX complex disruptors, retested hits, confirmation, luminescence, single concentration; AID 489028, 2010; 55% of 10,000 active; shares compounds with Mdm2 MdmX PPI; inhibition, % at 8 µM; Mdm2-MdmX binding, luminescent assay; in the data active = inhibition above about 40%
FLuc counter: full-length luciferase signal inhibition, confirmation, counter-screen for Mdm2/MdmX interaction inhibitor project, cell-based, single concentration, SaOS-2. inhibition, % at 8 µM. SaOS-2 full-length luciferase counterscreen, luminescence. 77% of 6,200 active. shares compounds with Mdm2 MdmX PPI;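 active = mean inhibition at 8 µM reaching about 37%, which flags the compound as non-specific, limit read from the data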;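 note: p53-null SaOS-2 cells with luciferase driven by a doxycycline-inducible promoter; compound on cells about two nights before reading with doxycycline added after day one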
* marks the source's active call; other numbers are inactive results; ? = inconclusive; · = not tested or not shown.

SMILES | Beta cell apopt | Calb FLC | CSC inhib | MPTP block | Mdm2 MdmX PPI | Mdm2 MdmX conf | FLuc counter
O=C(NCC[C@H]1CC[C@@H](NC(=O)C2CCC2)[C@@H](CO)O1)c1cc(Cl)cc(Cl)c1 | · | · | · | -0.8 | · | · | ·
COc1ccc(NC(=O)/C(=C\c2ccncc2)NC(=O)c2ccccc2)cc1 | -2.6 | 0.3 | 12.9 | -0.3 | -4.6 | · | ·
O=C(CSc1ccsc1[N+](=O)[O-])NCc1ccco1 | 3.6 | ? | 1.2 | -0.2 | 6.6 | · | ·
Cc1ccc(/C=C/C(=O)c2c(C)nc3ccccn23)cc1 | 18.1 | 51.8 | 46.6 | 6.2 | -49.5 | · | ·
CN(CCc1ccccc1)C(=O)c1[nH]c(C(F)(F)F)nc1-c1ccccc1 | · | · | · | -1.2 | · | · | ·
CCOc1ccc(/C=N/NC(=O)c2cccc3ccccc23)c(OCC)c1 | -6.6 | 2.7 | -6.1 | 1.4 | 11.1 | · | ·
Cc1cccnc1NC(=S)Nc1ncccc1C | 3.3 | 2.1 | -1.5 | 0.1 | -176.4 | · | ·
CCOC(=O)C1=CCN(S(=O)(=O)c2ccc(Br)cc2)C1c1cccc(C)c1 (stereo not drawn) | · | · | · | 0.4 | · | · | ·
Cc1cc(NCCCn2ccnc2)n2ncc(-c3ccccc3)c2n1 | 2.2 | · | 1.4 | -4.6 | 74.1* | 69.8* | 134.3*
CCn1c(C)cc(C(=O)COC(=O)c2ccccc2[N+](=O)[O-])c1C | 32.3 | · | 7.2 | -0.8 | 96.3* | 96.3* | 53.2*
Nc1nc2c(ncn2[C@@H]2O[C@H](CNCc3cnc(N4CCOCC4)nc3)[C@@H](O)[C@H]2O)c(=O)[nH]1 | · | · | · | -0.5 | · | · | ·
COc1ccc(S(=O)(=O)Cc2ccc(C(=O)N3CCN(c4cccc(C)c4C)CC3)o2)cc1 | · | 14.9 | 71.7 | 0.0 | 63.5* | 61.0* | 47.2*
COc1cccc(CNC(=O)Cc2ccc(-c3ccccc3)cc2)c1 | -0.2 | -2.0 | · | 1.3 | 66.6* | 58.9* | 61.5*
NC(=NCCc1c[nH]c2ccccc12)NC(=O)c1ccc(Cl)cc1 | -6.8 | 4.4 | 43.5 | 4.0 | 8.7 | · | ·
O=C(Nc1ccccc1SCC1CSc2nc3ccccc3c(=O)n21)c1ccccc1Cl (stereo not drawn) | 11.2 | -8.6 | 1.7 | -1.8 | -14.1 | · | ·
COc1cccc(CNc2cccc3cccnc23)c1O | 14.1 | -19.1 | 11.7 | 1.0 | 4.4 | · | ·
COc1ccccc1N1CCN(C2CCN(C3CCC(c4ccccc4)CC3)CC2)CC1 (stereo not drawn) | -10.1 | -5.3 | 46.2 | · | 59.9* | 29.4 | ·
C=CCOc1ccccc1CNc1ccc2c(c1)OCCO2 | 9.0 | -9.8 | 12.1 | 1.4 | 64.0* | 65.0* | 68.6*
CC1(C(=O)NCc2ccccc2)CSCC(=O)N1Cc1cccc(F)c1 (stereo not drawn) | · | · | · | -1.1 | · | · | ·
CC(=O)Oc1ccccc1Cn1c(C)c(C(=O)NCc2ccc(Cl)c(Cl)c2)sc1=O | · | · | · | -0.6 | · | · | ·
O=c1c(-n2cncn2)c[nH]n1-c1cccc(Cl)n1 | 5.0 | -8.6 | -3.3 | 0.7 | 18.9 | · | ·
CC(=NCCc1c(C)[nH]c2ccc(C)cc12)C1=C(O)CC(c2ccccc2)CC1=O (stereo not drawn) | 1.3 | -10.8 | 63.7 | -2.4 | 49.0 | · | ·
Cc1cc(NC(c2cccnc2)c2ccc3cccnc3c2O)no1 (stereo not drawn) | 104.0* | -4.9 | · | 0.5 | 74.0* | 68.2* | 40.3*
COc1ccc(-c2cc(C)no2)cc1S(=O)(=O)N(C)c1ccc(C)cc1 | 15.8 | 33.8 | 60.9 | -1.1 | 63.0* | 49.8* | 60.1*
Cc1ccc2nc(/C(C#N)=C\c3ccc([N+](=O)[O-])o3)[nH]c2c1 | 101.9* | 70.6 | 2.8 | 15.2 | 96.9* | 75.0* | 29.9
SMILES | Beta cell apopt | Calb FLC | CSC inhib | MPTP block | Mdm2 MdmX PPI | Mdm2 MdmX conf | FLuc counter
CCn1c(Oc2ccccc2F)nc2c1c(=O)n(C)c(=O)n2C | -14.3 | 7.2 | -7.9 | 0.8 | 68.1* | 65.9* | 23.1
CCN(C(=O)CSc1ncccn1)C1CCS(=O)(=O)C1 (stereo not drawn) | -4.8 | 13.6 | -0.7 | -0.1 | 14.4 | · | ·
COc1ccc(-n2c(C)c([N+](=O)[O-])c3ccc(O)c(CN(C)C)c32)cc1 | -10.1 | 10.3 | -6.3 | 3.8 | 78.7* | 90.5* | 52.5*
COC(=O)c1sc2nc(CSc3ccc(Br)cc3)[nH]c(=O)c2c1C | -12.2 | 13.4 | 19.3 | 10.8 | 6.0 | · | ·
CC(C)(C)c1ccc(/C=N/Nc2cccc(C(=O)O)c2)cc1 | -4.4 | 1.5 | -3.9 | 0.9 | 69.8* | 61.5* | 115.9*
O=C(Nc1nc2cc3c(cc2s1)OCCO3)C1=COCCO1 | 19.9 | -4.1 | 12.5 | -1.2 | 87.2* | 83.4* | 39.3*
Cc1cc(C)c2cc(C#N)c(NCCCN)nc2c1 | · | · | · | -1.3 | · | · | ·
CC(=O)c1c(C)[nH]c(C(=O)OCC(=O)NCc2ccc(Cl)cc2)c1C | -4.4 | · | · | 1.3 | 31.0 | · | ·
CCOc1ccccc1C1CC(=O)Nc2cc(C)c(C)cc21 (stereo not drawn) | 8.1 | -4.0 | 32.1 | 0.2 | 57.3* | 58.6* | 54.0*
C=CCOc1ccccc1C(=O)/C=C1/C(=O)Nc2ccccc21 | -4.1 | -14.0 | 51.0 | -0.3 | 77.6* | -6.2 | ·
CC(C)OCCCN(C)C1CCN(S(=O)(=O)c2ccc(-c3cc(C(F)(F)F)no3)s2)CC1 | 10.3 | 15.0 | 51.2 | 29.9 | 50.4* | 30.2 | ·
CN(c1ccc(OCC(=O)OCC(=O)Nc2ccc([N+](=O)[O-])cc2)cc1)S(=O)(=O)c1cccs1 | · | · | · | 0.6 | · | · | ·
Cc1cccc(CNc2ncnc3ccc(-c4ccc5c(c4)OCCO5)cc23)c1 | 108.0* | · | 12.5 | 1.1 | 66.2* | 33.0 | ·
c1ccc(-n2nnnc2Sc2ncnc3sc4c(c23)CCCC4)cc1 | 1.5 | -3.3 | 31.7 | 1.7 | 97.7* | 74.8* | 47.5*
COc1ccc(CN2C(=O)CN(S(C)(=O)=O)CC2(C)C(=O)Nc2c(C)cccc2C)cc1 (stereo not drawn) | · | · | · | -0.1 | · | · | ·
COc1ccc(C(=O)/C=C2/C(=O)Nc3ccccc32)c(OC)c1 | -5.2 | 15.5 | 75.3* | 0.0 | 86.0* | 26.1 | ·
O=C(CN1C(=O)c2ccccc2S1(=O)=O)c1ccccc1 | -6.8 | 26.4 | -7.2 | -1.4 | 78.1* | 65.0* | 97.8*
Cc1cc(NC(=O)COC(=O)c2ccccc2S(=O)(=O)N(C)c2ccccc2)no1 | -9.5 | -1.4 | 27.1 | 1.7 | 96.3* | 72.2* | 43.4*
